Experimental findings from PubChem BioAssay (Tox21) are described below.

Records with an inconclusive call do not appear. The source made the active and inactive calls. The call rests on the fitted dose curve; in most records, active means well fitted cell-killing curve with a large enough effect in the repeat runs; inconclusive means weak or mixed curves, or effect the other way; inactive means flat fitted curve, though single readings scatter.
On the % scale 0 is the no-effect control and ±100 the full control effect; potency means the concentration at half of the fitted maximal effect.

The assay in a line: qHTS assay to identify small molecule agonists of the estrogen receptor beta (ER-beta) signaling pathway - cell viability counter screen (AID 1259380). Further: nearly all actives have a fitted effect of over 30% in size. The following applies: ER-beta-bla HEK293T viability, CellTiter-Glo luminescence, 16 h; series mostly up to 92.4 µM; activity change, negative = cytotoxicity: at the top concentration. The text has this:
National Center for Advancing Translational Sciences [NCATS]
NIH Chemical Genomics Center [NCGC]
U.S. Environmental Protection Agency [EPA]
National Institutes of Environmental Health Sciences [NIEHS]
National Toxicology Program [NTP]
U.S. Food and Drug Administration [FDA]
Estrogen receptor (ER), a nuclear hormone receptor, plays an important role in development, metabolic homeostasis and reproduction. Two subtypes of ER, ER-alpha and ER-beta, have similar expression patterns with some uniqueness in both types. Endocrine disrupting chemicals (EDCs) and their interactions with steroid hormone receptors like ER causes disruption of normal endocrine function. To identify the compounds that activate ER signaling, an ER beta-UAS-bla GripTite cell line (Life Technologies, Madison, WI, USA) containing a beta-lactamase reporter gene under the control of an UAS response element was used to screen Tox21 10K compound library. The cytotoxicity of the Tox21 compound library against the ER-beta-bla cell line was tested in parallel by measuring the cell viability using CellTiter-Glo assay in the same wells.
Tox21 Assay Protocol Summary:
ER-beta-UAS-bla HEK293T cells were dispensed at 2,000 cells/5 uL of assay medium containing 2% charcoal stripped FBS per well into black wall/clear-bottom 1536-well plates using a Multidrop Combi (ThermoFisher Scientific, Waltham, MA) dispenser. After the assay plates were incubated at a 37C and 5% CO2 for 6 hr, 23 nL of compounds dissolved in DMSO, positive controls or DMSO only was transferred to the assay plate by a Pintool station (Kalypsys, San Diego, CA). The plates were incubated at 37C and 5% CO2 for 16 hr. Then 1 uL of LiveBLAzerTM B/G FRET substrate was added using a BioRAPTR FRD (Flying Reagent Dispenser, Aurora Discovery, San Diego, CA) and then the plates were incubated at room temperature for 2 hours, and fluorescence intensity was measured by an Envision plate reader (PerkinElmer, Shelton, CT). For cell viability readout that measures cytotoxicity, 4 uL/well of CellTiter-Glo reagent was added into the assay plates using a FRD. After 30 min incubation at room temperature, the luminescence intensity in the plates was measured using a ViewLux (PerkinElmer) plate reader.
A general note: In qHTS, concentration-response curves come from the screen itself.
In the case of `c1ccc2sc(SSc3nc4ccccc4s3)nc2c1`, the activity change, negative = cytotoxicity is -1.6% [at 19 µM] (inactive). For the molecule `CC(O)Cn1cnc2c1c(=O)n(C)c(=O)n2C` (stereo not given), the “activity change, negative = cytotoxicity” value was 2.83% [at 42.5 µM] (inactive). Take `CC(CN(CCN(CC(C)OCCO)CC(C)OCCO)CC(C)OCCO)OCCO` (stereo not given): the “activity change, negative = cytotoxicity” value was -2.15% (inactive). As for `c1ccc(CNc2ncnc3c2ncn3C2CCCCO2)cc1` (stereo not given), the “activity change, negative = cytotoxicity” value is 12.8% (inactive). Take `CC1CCCC(=O)C1=O` (stereo not given): the “activity change, negative = cytotoxicity” value is 8.03% (inactive). Consider `CC(=O)OCC1=C(C(=O)O)N2C(=O)[C@@H](NC(=O)CSc3ccncc3)[C@H]2SC1`, for which the “activity change, negative = cytotoxicity” value is 3.98% [at 42.5 µM] (inactive). Still for that read-out and setting: the same measure for `COC(CC(C)CCCC(C)(C)O)OC` (stereo not given): 0.939% (inactive); for `O=C1CC[C@@H](C(=O)O)N1`: 9.99% [at 42.5 µM] (inactive).

With `Cc1cc(CCCOc2c(C)cc(-c3noc(C(F)(F)F)n3)cc2C)on1`, the “activity change, negative = cytotoxicity” value is 1.54% [at 42.5 µM] (inactive). In the case of `COc1ccc(N)c([N+](=O)[O-])c1`, the “activity change, negative = cytotoxicity” value was 1.04% (inactive). Consider `Nc1nc(-c2ccc([N+](=O)[O-])cc2)cs1`, for which the “activity change, negative = cytotoxicity” value was -4.72% (inactive).

For the molecule `Cc1ccc(Nc2c(F)cccc2Cl)c(CC(=O)O)c1`, the Potency is 26.6 µM (active). For the molecule `O=P(O)(O)Oc1ccccc1`, the “activity change, negative = cytotoxicity” value was -0.549% (inactive). Same read-out and setting: the result for `CC(C)(C)NCC(O)COc1cccc2c1C[C@H](O)[C@H](O)C2` (stereo not given in full) reads -0.529% [at 42.5 µM] (inactive). As to `C[C@@H]1C[C@H]2[C@@H]3CCC4=CC(=O)C=C[C@]4(C)[C@@]3(F)[C@@H](O)C[C@]2(C)[C@@]1(O)C(=O)COP(=O)(O)O`, the “activity change, negative = cytotoxicity” value is 0.905% (inactive).

In the case of `Nc1cccc2c(N)cccc12`, the Potency was 4.86 µM (active).

Turning to `CS(=O)(=O)c1ccc([C@@H](C[C@H]2CCC(=O)C2)C(=O)Nc2cnccn2)cc1Cl`, the “activity change, negative = cytotoxicity” value was 8.38% (inactive). For `CCN(CC)CCNC(=O)c1cc(Cl)c(N)cc1OC`, the “activity change, negative = cytotoxicity” value is 1.68% [at 42.5 µM] (inactive). On to `CC(C)(C)C1(CCc2ccc(Cl)cc2)CO1` (stereo not given), for which the “activity change, negative = cytotoxicity” value was -2.25% (inactive). For the molecule `BrC(Br)C(Br)Br`, the “activity change, negative = cytotoxicity” value was 0.372% (inactive). Consider `CC[C@H]1OC(=O)[C@H](C)[C@@H](O[C@H]2C[C@@](C)(OC)[C@@H](O)[C@H](C)O2)[C@H](C)[C@@H](O[C@@H]2O[C@H](C)C[C@H](N(C)C)[C@H]2O)[C@](C)(O)C[C@@H](C)CN(C)[C@H](C)[C@@H](O)[C@]1(C)O`, for which the “activity change, negative = cytotoxicity” value is 0.111% [at 42.5 µM] (inactive). In the case of `C=CC(=O)O`, the “activity change, negative = cytotoxicity” value is 1.4% [at 42.5 µM] (inactive). For `O=CNNC=O`, the “activity change, negative = cytotoxicity” value was 5.02% (inactive). With `Cc1cccc(C)c1NC(=O)c1cc(S(N)(=O)=O)c(Cl)cc1O`, the “activity change, negative = cytotoxicity” value is 5.85% [at 42.5 µM] (inactive).

Regarding `CCCCCCCCCCCCCCN(C)C`, the activity change, negative = cytotoxicity was -12.9% [at 19 µM] (inactive). In the case of `CC(C)C1CCC(C(=O)N[C@H](Cc2ccccc2)C(=O)O)CC1` (stereo not given in full), the “activity change, negative = cytotoxicity” value is 1.03% [at 42.5 µM] (inactive). As to `O=C(O)CCS`, the “activity change, negative = cytotoxicity” value is 7.58% (inactive).

As to `COc1ccc(C(=O)NCc2ccc(OCCN(C)C)cc2)cc1OC`, the “activity change, negative = cytotoxicity” value is 4.11% [at 42.5 µM] (inactive).

Regarding `CCCCCCOC(=O)CCCCC`, the “activity change, negative = cytotoxicity” value was 1.81% (inactive). Still for that read-out and setting: the result for `C=CCOC(=O)COCCC(C)C` reads -1.12% (inactive). Take `CC1CCC(C(C)CS)CC1S` (stereo not given): the “activity change, negative = cytotoxicity” value is -13.7% (inactive). Turning to `CC(=O)Oc1cccc(O)c1`, the “activity change, negative = cytotoxicity” value is 2.28% [at 42.5 µM] (inactive). Take `CC(CO)(CO)C(=O)O`: the “activity change, negative = cytotoxicity” value is 2.64% (inactive). Regarding `O=C(O)CCCc1c[nH]c2ccccc12`, the “activity change, negative = cytotoxicity” value was 0.22% (inactive). Regarding `Cc1oc(=O)oc1COC(=O)[C@@H]1N2C(=O)[C@@H](NC(=O)[C@H](N)c3ccccc3)[C@H]2SC1(C)C`, the “activity change, negative = cytotoxicity” value is 10.5% [at 42.5 µM] (inactive). `O=S(=O)(Cl)c1c(Cl)cccc1Cl`: the “activity change, negative = cytotoxicity” value is 3.43% (inactive). On to `CC1=C2[C@@H]([C@H](C)CC[C@H]2/C=C(\C)C(=O)O)[C@H](O)C1`, for which the “activity change, negative = cytotoxicity” value is -3% (inactive). As to `Nc1ccc(F)cc1`, the “activity change, negative = cytotoxicity” value is -3.81% (inactive). In the case of `CC(=O)c1ccc[nH]1`, the “activity change, negative = cytotoxicity” value was 2.91% (inactive).

As for `CC(=O)C(C)=O`, the “activity change, negative = cytotoxicity” value is 7.24% (inactive).
